PubChem BioAssay (NCI)
Compounds without any hit were thinned out: in the full panel of roughly 83,000, 20% have a hit.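 48-hour exposure, single concentration, 96-well plates; percent growth endpoint where 0 means no net growth. Active: below 10.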 Active and inactive are the calls of the source.

Columns and labels:
Experiment in all cases: NCI-60 one-dose screen, 48 h (100 = growth as untreated, 0 = no growth, -100 = all killed)
[1] = system: NCI-H226 lung; settings: 10 µM unless noted
[2] = system: NCI-H322M lung; settings: 10 µM unless noted
[3] = system: NCI-H460 lung; settings: 10 µM unless noted
[4] = system: HOP-92 NSCLC; settings: 10 µM
[5] = system: NCI-H522 lung; settings: 10 µM
[6] = system: A549/ATCC NSCLC; settings: 10 µM unless noted
[7] = system: 786-0 renal; settings: 10 µM unless noted
[8] = system: COLO 205 colon; settings: 10 µM unless noted
[9] = system: DU-145 prostate; settings: 10 µM unless noted
[10] = system: K-562 leukemia; settings: 10 µM unless noted
[11] = system: MALME-3M melanoma; settings: 10 µM unless noted
[12] = system: MDA-MB-231 breast; settings: 10 µM unless noted
[13] = system: RXF 393 renal; settings: 10 µM unless noted
[14] = system: SF-268 CNS; settings: 10 µM unless noted
[15] = system: SF-295 CNS; settings: 10 µM unless noted
[16] = system: SF-539 CNS; settings: 10 µM unless noted
[17] = system: UACC-257 melanoma; settings: 10 µM unless noted
[18] = system: M14 melanoma; settings: 10 µM unless noted
[19] = system: HOP-62 NSCLC; settings: 10 µM unless noted

Measured: growth

Nc1ccc(S(=O)(=O)c2ccc(NO)cc2)cc1
inactive: [1] 118% | [2] 116% | [3] 111% | [4] 108% | [5] 79.4% | [6] 105% | [7] 99.1% | [8] 111% | [9] 89.4% | [10] 91.8% | [11] 144% | [12] 98.3% | [13] 53.7% | [14] 109% | [15] 106% | [16] 76.8% | [17] 106% | [18] 117%

CCCCCCNc1nc(N2CCOCC2)c2[nH]c(NCCCCCC)nc2n1
active: [1] -82.9% | [2] -46.7% | [19] -95.9% | [4] -77.7% | [5] -79.8% | [6] -90.1% | [7] -100% | [8] -64.8% | [9] -88.1% | [10] -52.4% | [11] -62.2% | [12] -94.4% | [13] -84.9% | [14] -92.8% | [15] -61.8% | [16] -94.4% | [17] -95.4% | [18] -98%

CC1(C)Oc2cc3oc(=O)ccc3cc2C[C@@H]1OCCOS(=O)(=O)c1ccc(C#N)cc1
inactive: [1] 87.8% | [2] 105% | [3] 93% | [4] 91.4% | [5] 77.8% | [6] 92.5% | [7] 100% | [9] 103% | [11] 93.6% | [12] 94.5% | [14] 89.2% | [15] 87.7% | [16] 96.6% | [17] 84.2% | [18] 98.4%

CCCC(=O)NNc1[nH]c(-c2ccc(OC)cc2)cc1C(=O)OCC
active: [8] 1.42%
inactive: [1] 104% | [2] 35.2% | [3] 120% | [4] 72.9% | [5] 91.1% | [6] 110% | [7] 96.6% | [9] 104% | [10] 49.1% | [11] 52% | [12] 87.4% | [13] 107% | [14] 118% | [15] 93.7% | [16] 92.7% | [17] 105%

O=C1C(=O)c2ccccc2C(O)=C1CCCc1ccc(C2CCCC2)cc1
inactive: [1] 36.8% | [2] 37.9% | [4] 78.2% | [5] 39.2% | [6] 37.9% | [7] 43.8% | [8] 54.7% | [9] 40.5% | [10] 19.2% | [11] 84% | [12] 56.5% | [13] 57.9% | [14] 47.6% | [15] 27.3% | [16] 22.9% | [17] 40.7%
active: [3] 9.54%

O=C(Nc1cccc(Cn2c(=O)[nH]c3ccc(Oc4ncccn4)cc3c2=O)c1)c1cc(Cl)cc(Cl)c1
active: [10] 4.32%
inactive: [1] 44.2% | [2] 57.7% | [19] 71.6% | [4] 44.1% | [5] 49.3% | [6] 56% | [7] 72.6% | [9] 68% | [11] 30.5% | [12] 39.3% | [13] 31.9% | [14] 69.1% | [15] 64.6% | [16] 11.8% | [17] 68.4% | [18] 73%

O=C(N/N=C\c1ccc(Cl)cc1)C(=O)N/N=C\c1ccc(Cl)cc1
inactive: [1] 110% | [2] 92.9% | [3] 103% | [4] 92.3% | [5] 101% | [6] 102% | [7] 91.2% | [8] 97% | [9] 123% | [10] 95.2% | [11] 89.6% | [12] 91.3% | [13] 118% | [14] 120% | [15] 96.8% | [16] 99.5% | [17] 108% | [18] 103%

COC1=C(OC)C(=O)c2ccccc2C1=O
inactive: [1] 102% | [2] 107% | [3] 97.4% | [4] 95% | [5] 94.8% | [6] 96.9% | [7] 120% | [8] 100% | [9] 112% | [11] 126% | [12] 94% | [13] 93.2% | [15] 108% | [16] 102% | [17] 76.7% | [18] 105%

CCOC(=O)/C(C#N)=C(/CC)OCC
inactive: [1] 102% | [2] 92.2% | [3] 110% | [6] 104% | [7] 103% | [8] 113% | [9] 106% | [10] 89% | [11] 92.6% | [12] 107% | [13] 114% | [14] 93.1% | [15] 101% | [16] 113% | [17] 99.9% | [18] 95.5%
